# Assay results: PubChem BioAssay AID1159580 (chemical genetic matrix, 2015)
# Among all 5,500 compounds or so, about 2,000 (36%) were called active. Another 18% or so got no clear call; they are omitted. The list shows a part of the results. A number with no mark means an inactive call. Cut-off read from the data, not from the text of the source: active = normalized growth mostly below about 0.91 (no sharp cut-off); inconclusive = no clear call, values can overlap the other calls; inactive = mostly above about 0.92.
# Experiment: chemical genetic growth profiling, strain panel (AID 1159580);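 note: tested at 20 µM; growth read once vehicle control cultures reached saturation at 30 °C; 1 = growth at the plate median or of vehicle wells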
# Settings: S. cerevisiae deletion strains, growth OD
structure (smiles),measurement,setting,value
C/C(=C\CO)CC[C@H](C)CCC[C@H](C)CCCC(C)C,normalized growth,"locus YJR066W, strain TOR1, stronger effect = lower value",0.98
same,normalized growth,"locus YJR075W, strain HOC1, stronger effect = lower value",1.12
same,normalized growth,"locus YKL009W, strain mrt4, stronger effect = lower value",1.09
same,normalized growth,"locus YKL068W, stronger effect = lower value",1.09 [resistant] (active)
same,normalized growth,"locus YKL085W, strain MDH1 (second series), stronger effect = lower value",1.07 [resistant] (active)
same,normalized growth,"locus YKL085W, strain MDH1, stronger effect = lower value",1.07 [resistant] (active)
same,normalized growth,"locus YKL160W, strain elf1, stronger effect = lower value",0.984
same,normalized growth,"locus YKL190W, strain CNB1, stronger effect = lower value",1.05
same,normalized growth,"locus YKR001C, strain vps1, stronger effect = lower value",1.19 [resistant] (active)
same,normalized growth,"locus YKR026C, strain gcn3, stronger effect = lower value",1.12 [resistant] (active)
same,normalized growth,"locus YKR091W, strain srl3, stronger effect = lower value",1.12 [resistant] (active)
same,normalized growth,"locus YLL001W, strain dnm1, stronger effect = lower value",1.13 [resistant] (active)
same,normalized growth,"locus YLL026W, stronger effect = lower value",1.14 [resistant] (active)
same,normalized growth,"locus YLL041C, strain sdh2, stronger effect = lower value",1.13 [resistant] (active)
same,normalized growth,"locus YLR027C, strain aat2, stronger effect = lower value",1.12 [resistant] (active)
same,normalized growth,"locus YLR039C, strain RIC1, stronger effect = lower value",1.16
same,normalized growth,"locus YLR058C, strain SHM2, stronger effect = lower value",1.09
same,normalized growth,"locus YLR102C, strain apc9, stronger effect = lower value",1.11 [resistant] (active)
same,normalized growth,"locus YLR113W, strain HOG1, stronger effect = lower value",0.959
same,normalized growth,"locus YLR221C, strain rsa3, stronger effect = lower value",1.15 [resistant] (active)
same,normalized growth,"locus YLR258W, strain gsy2, stronger effect = lower value",1.14 [resistant] (active)
same,normalized growth,"locus YLR262C, strain YPT6 (second series), stronger effect = lower value",1.17 [resistant] (active)
same,normalized growth,"locus YLR262C, strain YPT6, stronger effect = lower value",1.16
same,normalized growth,"locus YLR268W, strain sec22, stronger effect = lower value",1.15 [resistant] (active)
same,normalized growth,"locus YLR320W, strain mms22, stronger effect = lower value",0.988
same,normalized growth,"locus YLR330W, strain CHS5, stronger effect = lower value",1.1 [resistant] (active)
same,normalized growth,"locus YLR342W, strain FKS1 (second series), stronger effect = lower value",1.1
same,normalized growth,"locus YLR342W, strain FKS1, stronger effect = lower value",1.09
same,normalized growth,"locus YLR357W, strain rsc2, stronger effect = lower value",1.1
same,normalized growth,"locus YLR370C, strain arc18, stronger effect = lower value",1.1 [resistant] (active)
same,normalized growth,"locus YLR371W, strain rom2, stronger effect = lower value",1.04
same,normalized growth,"locus YLR384C, strain iki3, stronger effect = lower value",0.978
same,normalized growth,"locus YLR418C, strain cdc73, stronger effect = lower value",1.12
same,normalized growth,"locus YML016C, strain PPZ1, stronger effect = lower value",1.05
same,normalized growth,"locus YML032C, strain rad52, stronger effect = lower value",1.15 [resistant] (active)
same,normalized growth,"locus YML120C, strain ndi1, stronger effect = lower value",1.13 [resistant] (active)
same,normalized growth,"locus YML124C, strain tub3, stronger effect = lower value",1.12 [resistant] (active)
same,normalized growth,"locus YMR058W, strain fet3, stronger effect = lower value",1.13 [resistant] (active)
same,normalized growth,"locus YMR078C, strain ctf18, stronger effect = lower value",1.15 [resistant] (active)
same,normalized growth,"locus YMR125W, strain sto1, stronger effect = lower value",1.13 [resistant] (active)
same,normalized growth,"locus YMR129W, stronger effect = lower value",1.14 [resistant] (active)
same,normalized growth,"locus YMR205C, strain PFK2, stronger effect = lower value",1.08
same,normalized growth,"locus YMR223W, strain ubp8, stronger effect = lower value",1.13 [resistant] (active)
same,normalized growth,"locus YMR231W, strain pep5, stronger effect = lower value",1.14 [resistant] (active)
same,normalized growth,"locus YMR263W, strain SAP30, stronger effect = lower value",1.12 [resistant] (active)
same,normalized growth,"locus YMR307W, strain GAS1, stronger effect = lower value",1.1
same,normalized growth,"locus YNL067W, strain RPL9B, stronger effect = lower value",1.08
same,normalized growth,"locus YNL071W, strain lat1, stronger effect = lower value",1.13 [resistant] (active)
same,normalized growth,"locus YNL153C, strain GIM3, stronger effect = lower value",1.13 [resistant] (active)
same,normalized growth,"locus YNL183C, strain NPR1, stronger effect = lower value",0.967
same,normalized growth,"locus YNL209W, strain ssb2, stronger effect = lower value",1.12 [resistant] (active)
same,normalized growth,"locus YNL233W, strain BNI4, stronger effect = lower value",1.07
same,normalized growth,"locus YNL248C, strain rpa49, stronger effect = lower value",1.13 [resistant] (active)
same,normalized growth,"locus YNL250W, strain rad50, stronger effect = lower value",1.13 [resistant] (active)
same,normalized growth,"locus YNL271C, strain bni1, stronger effect = lower value",1.12 [resistant] (active)
same,normalized growth,"locus YNL298W, strain CLA4, stronger effect = lower value",1.14 [resistant] (active)
same,normalized growth,"locus YNL307C, strain MCK1, stronger effect = lower value",1.14 [resistant] (active)
same,normalized growth,"locus YNL322C, strain KRE1 (second series), stronger effect = lower value",1.08
same,normalized growth,"locus YNL322C, strain KRE1, stronger effect = lower value",1.07
same,normalized growth,"locus YNR049C, strain mso1, stronger effect = lower value",1.11 [resistant] (active)
same,normalized growth,"locus YNR052C, strain pop2, stronger effect = lower value",1.14 [resistant] (active)
same,normalized growth,"locus YOL006C, strain TOP1, stronger effect = lower value",1.12
same,normalized growth,"locus YOL012C, strain htz1",1.59
same,normalized growth,"locus YOL147C, strain pex11, stronger effect = lower value",1.12 [resistant] (active)
same,normalized growth,"locus YOR001W, strain rrp6, stronger effect = lower value",1.15 [resistant] (active)
same,normalized growth,"locus YOR061W, strain CKA2, stronger effect = lower value",1.1
same,normalized growth,"locus YOR069W, strain VPS5, stronger effect = lower value",1.05
same,normalized growth,"locus YOR070C, strain gyp1, stronger effect = lower value",1.08 [resistant] (active)
same,normalized growth,"locus YOR080W, strain dia2, stronger effect = lower value",0.982
same,normalized growth,"locus YOR083W, strain WHI5, stronger effect = lower value",1.14 [resistant] (active)
same,normalized growth,"locus YOR106W, strain vam3, stronger effect = lower value",1.15 [resistant] (active)
same,normalized growth,"locus YOR136W, strain idh2, stronger effect = lower value",1.15 [resistant] (active)
same,normalized growth,"locus YOR144C, strain elg1, stronger effect = lower value",1.13 [resistant] (active)
same,normalized growth,"locus YOR184W, strain ser1, stronger effect = lower value",1.15 [resistant] (active)
same,normalized growth,"locus YOR231W, strain MKK1, stronger effect = lower value",0.984
same,normalized growth,"locus YOR265W, strain rbl2, stronger effect = lower value",1.14 [resistant] (active)
same,normalized growth,"locus YOR270C, strain vph1, stronger effect = lower value",1.16
same,normalized growth,"locus YOR290C, strain snf2, stronger effect = lower value",1.13 [resistant] (active)
same,normalized growth,"locus YOR316C, strain cot1, stronger effect = lower value",1.13 [resistant] (active)
same,normalized growth,"locus YPL051W, strain arl3, stronger effect = lower value",1.05
same,normalized growth,"locus YPL055C, strain LGE1, stronger effect = lower value",1.05
same,normalized growth,"locus YPL078C, strain atp4, stronger effect = lower value",1.12 [resistant] (active)
same,normalized growth,"locus YPL106C, strain sse1, stronger effect = lower value",1.15 [resistant] (active)
same,normalized growth,"locus YPL240C, strain hsp82, stronger effect = lower value",1.12 [resistant] (active)
same,normalized growth,"locus YPL256C, strain CLN2, stronger effect = lower value",0.961
same,normalized growth,"locus YPR119W, strain clb2, stronger effect = lower value",1.06
same,normalized growth,"locus YPR141C, strain kar3, stronger effect = lower value",1.12 [resistant] (active)
same,normalized growth,"locus YPR163C, strain tif3, stronger effect = lower value",1.13 [resistant] (active)
same,normalized growth,"locus YPR167C, strain met16, stronger effect = lower value",1.09 [resistant] (active)
same,normalized growth,"strain wtn01, stronger effect = lower value",1.12 [resistant] (active)
